The list is not random: actives were taken first. Their share in the collection is about 11%.
Pf growth 48h: P. falciparum growth inhibition at 48 hours (one generation) | AID 504832 | 5.9% of 310,000 active | P. falciparum luciferase growth in erythrocytes, 48 h | Potency, µM (doses to about 28.7 µM), for the others: at the top dose activity change, negative = inhibition, actives largely listed as inhibitors; note: % is set by controls: 0 for no effect and ±100 for the full control effect
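Growth was read as firefly luciferase luminescence after a 48 h, 37 C, 5% CO2 exposure of compounds to reporter-bearing P. falciparum cultures (0.1% parasitemia, 2% hematocrit final) in Albumax-supplemented RPMI 1640.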
Pf growth 96h: inhibits malaria parasite growth, 96 h; Potency, µM (highest dose often 28.7 µM), inactives show top-dose activity change, negative = inhibition, most hits filed as inhibitors; AID 504834; 6.9% of 320,000 active; P. falciparum luciferase reporter growth, 96 h; note: % is set by controls: 0 for no effect and ±100 for the full control effect
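Two parasite generations (96 h, 37 C, 5% CO2) of compound exposure in infected erythrocytes (0.05% parasitemia, 2% hematocrit). Luciferase-reporter P. falciparum; decreased luminescence indicates inhibited growth, aimed at apicoplast-acting delayed death.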
AMA1 RON2 block: inhibitors of Plasmodium falciparum AMA1-RON2 interaction. AlphaScreen AMA1-biotinylated RON2 peptide binding. Potency, µM (series often up to 58.2 µM), for inactives: at the highest dose activity change, negative = inhibition, usual class: inhibitors. 0.2% of 360,000 active. AID 720542;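 note: 0% = vehicle wells and -100% = peptide control; nearly all actives have a fitted effect of over 45% in size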
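AMA1 (3D7) with his tag at 25 nM final met compounds first, then biotinylated RON2 peptide at 25 nM; detection used donor plus acceptor beads, 10 µg/mL apiece, read by AlphaScreen after 30 min at room temperature.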
Sm TGR block: S. mansoni TGR enzyme inhibition | Q962Y6 | purified TGR, DTNB reduction, TNB absorbance 405 nm | Potency, µM (titrated, usually from 114 µM), without a hit: top-dose activity change, negative = inhibition, most hits filed as inhibitors | 3% of 360,000 active; note: % is set by controls: 0 for no effect and ±100 for the full control effect; nearly all actives have a fitted effect of over 60% in size
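Kinetic colorimetric format: TGR-catalysed, NADPH-driven DTNB reduction monitored via TNB absorbance. Enzyme dispensed at 20 nM; compound exposure 15 min at room temperature before reaction start.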
NS1 inh: influenza NS1 inhibition | 0.4% of 270,000 active | AID 2326 | Potency, µM (titrated, usually from 46.1 µM), for inactives: top-dose activity, positive = more growth; calls by dose curve; note: actives are rising curves; nearly all actives have a fitted effect of over 50% in size
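In this qHTS, NS1 from influenza A is expressed in budding yeast, where it slows growth. Cells are switched from glucose to 2% galactose medium (pH 6.0, -URA), treated with compound, and growth recovery is read at OD600.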
* = called active by the depositor; ? = inconclusive; nt = no result given; [ ] = remark or other dose. Unless noted, calls come from the whole dose curve; as a rule, active = well fitted curve in the direction sought with a large enough effect; inconclusive = small, poorly fitted or top-dose-only effect, or another doubt; inactive = no such curve, though single readings can be large; an effect the other way counts as inactive or inconclusive. Potency is the fitted concentration of half-maximal effect.

SMILES | Pf growth 48h | Pf growth 96h | AMA1 RON2 block | Sm TGR block | NS1 inh
N#CC1=C(N)Oc2c(ccc3ccccc23)C1c1cccs1 (centres undefined) | nt | 8.3µM* | 83% | 35µM* | -4%
Cc1cccc(C2N3CC4(C(C)C)CN2CC(C(C)C)(C3)C4=O)c1 (centres undefined) | nt | nt | nt | 14% | nt
CC1CCCC(NC(=O)c2cccc(S(=O)(=O)NCc3ccccc3)c2)C1C (centres undefined) | ? | ? | -1% | 4% | nt
CCOC(=O)Cc1csc(NC(=S)NC(=O)c2ccc(C)cc2)n1 | 2.9µM* | 3.7µM* | 52% | 0% | 5%
CC1=NN(C(N)=S)C(=O)C1N=Nc1ccc(C)cc1C (centres undefined) | nt | 8.3µM* | nt | -2% | -206%
CC(C)(C)OC(=O)N1CCC(CC2CC(c3ccccc3)=NO2)(C(=O)NCc2ccccc2)CC1 (centres undefined) | 0.26µM* | ? | -3% | 2% | nt
O=C(N/N=C/c1cn(-c2cccs2)nc1-c1ccccc1)c1ccccc1O | ? | 6.6µM* | 64% | -4% | 23%
COc1ccc2c(c1)NC(c1ccc(N(C)C)cc1)c1cccn1-2 (centres undefined) | -18% | ? | 41% | 50µM* | 4%
CCOC1OC(=O)C(Cl)=C1Nc1ccc(C)cc1 (centres undefined) | 22% | 5% | -18% | -2% | nt
O=C(O)CCCC(=O)Nc1ccccc1SCCS(=O)(=O)c1ccc(Cl)cc1 | 16% | 30% | 10% | 40µM* | -7%
COc1cc(/C=N/NC(=O)c2cc(C3CC3)[nH]n2)ccc1O | 2% | 10% | -1% | -3% | 6%
Cc1ccc2oc(C(=O)N(C)Cc3ccc(C)o3)c(C)c2c1 | 14% | ? | -12% | 2.2µM* | -1%
COc1ccc(C(=N/O)/C(=N/O)c2ccc(OC)cc2)cc1 | -4% | -3% | -2% | 5% | 0%
Cc1cc(/C=C2\SC(=S)NC2=O)c(C)n1-c1ccc(O)cc1 | 9.3µM* | 410% | 46% | -27% | ?
CC(C)OC(=O)/C(C#N)=C/c1ccc(-c2ccc(Cl)c(Cl)c2)o1 | nt | nt | nt | 8% | nt
O=C(NNC(=O)c1ccc(Cl)c(Cl)c1)c1ccncc1 | nt | nt | 68% | nt | nt
O=C(O)COc1ccc(C(=O)c2cccs2)c(Cl)c1Cl | 7% | 3.8µM* | nt | nt | nt
Cc1ccc(NC(=O)NC(=O)COc2c(F)c(F)cc(F)c2F)c(C)c1 | nt | nt | -1% | nt | nt
CCN(CC)C(=O)Cn1c(C)c(/C=C/c2cc[n+](C)cc2)c2ccccc21 | 1.7µM* | ? | 11% | -23% | 0%
C[C@@H](C(=O)N1CCN(C(=O)OC(C)(C)C)CC1)n1cc(-c2cn([C@@H](C)C(=O)N3CCN(C(=O)OC(C)(C)C)CC3)nn2)nn1 | 37% | 71% | nt | 13% | -4%
COc1ccccc1CNC(=O)c1cn(C)c2ccc(S(=O)(=O)N3CCCCC3)cc2c1=O | 0% | 1% | nt | -13% | nt
CCOC(=O)[C@H]1[C@H]2COc3ccc(Cl)cc3[C@@H]2N2C(=O)c3ccc(Cl)cc3NC(=O)[C@@]12C | 10µM* | 13µM* | -4% | 0% | nt
CNC(=S)NNC(=O)COc1cccc(C)c1C | 0% | 8.3µM* | 116% | -7% | -11%
CN1C(=O)/C(=C/c2cccn2-c2ccc3ccccc3c2)C(=O)NC1=S | -5% | -9% | ? | 0% | -59%
CCOC(=O)c1sc2ccccc2c1S(=O)(=O)Nc1cccc(C(F)(F)F)c1 | nt | nt | nt | -3% | nt
SMILES | Pf growth 48h | Pf growth 96h | AMA1 RON2 block | Sm TGR block | NS1 inh
CN(C)CCNc1nc2sc3c(c2c(=O)n1CCc1ccccc1)CCCCC3 | 2.1µM* | 2.3µM* | -29% | -2% | 7%
O=C(O)CCc1ccc(-c2ccccc2)n1-c1cccc(O)c1 | 16% | 2% | -4% | 14µM* | 11%
C[C@@]1([C@@H](NC(=O)c2cccs2)c2ccc(-c3ccccc3)cc2)C[C@H]1C1CCCCC1 | 1.9µM* | 2.6µM* | -4% | -7% | 1%
O=C(/C=C/c1cccc([N+](=O)[O-])c1)OCC1CCCO1 (centres undefined) | 0% | 5% | -2% | -1% | 15%
Cc1cc(C)c2c(c1)[C@@H]1C=CC[C@@H]1[C@H](c1ccc(S(=O)(=O)N3CCOCC3)cc1)N2 | 10µM* | 8% | -9% | 2.8µM* | ?
CN(C)c1oc(-c2ccccc2Cl)nc1S(=O)(=O)c1ccccc1 | nt | 6.6µM* | -26% | -11% | -49%
Cc1cccc(C(=O)N2CCCCC2CCN2CCCCC2)c1 (centres undefined) | nt | nt | nt | -7% | nt
CC(=O)N1CCN(C(=O)CSc2ncnc3sc(C)c(C)c23)CC1 | nt | nt | 4% | nt | nt
CCn1nc(C)cc1C(=O)NC1CC(C)(C)Cc2c1cnn2-c1cccc(F)c1 (centres undefined) | -15% | -30% | -3% | 6% | -18%
CCOC(=O)c1[nH]c(C)c(C(=O)Nc2ccc(C)c(C)c2)c1C | nt | 5.9µM* | -4% | -2% | -6%
Cn1c2ccccc2c(=O)c2c(=O)n(C3CCCCC3)c(-c3cccs3)nc21 | 6.6µM* | nt | -4% | 0% | 11%
O=C(NC1=NCCS1)C1CC(=O)N(c2ccc(Cl)cc2)C1 (centres undefined) | 68% | 0% | 0% | 14% | 2%
COCCn1c(C)cc(O)c(C(c2ccc(OC)cc2)N2CCN(c3ccccc3)CC2)c1=O (centres undefined) | nt | nt | nt | 8.9µM* | nt
CCOc1ccc(-c2nc(CSCC(=O)NCc3ccc(C)cc3)c(C)o2)cc1 | nt | nt | nt | -22% | nt
CCCOc1ccccc1C1NC(=O)NC(C)=C1C(=O)OCCOC(C)C (centres undefined) | ? | 12µM* | -2% | -11% | -1%
CCc1ccc2[nH]c(=O)c(CN(Cc3ccc(OC)cc3)Cc3nnnn3CCOC)cc2c1 | 1.9µM* | ? | 4% | -32% | -39%
CC(C)OC(=O)N(C)C[C@H]1OCc2cnnn2CCCC(=O)N([C@H](C)CO)C[C@@H]1C | nt | nt | 11% | nt | nt
Cc1ccc(C(=O)Nc2nc3ccc(S(C)(=O)=O)cc3s2)cc1C | nt | 32% | 1% | 2% | 10%
Cc1cc(NC(=O)c2cnc3c(-c4ccccc4)c(C)nn3c2C)ccc1Br | nt | nt | nt | -5% | nt
O=C(c1cc(-c2ccccc2Cl)nc2ccccc12)N1CCN(c2ccccc2O)CC1 | 9.3µM* | 4.1µM* | -11% | -4% | nt
COc1ccc(-c2nc(CSc3nnc(C)n4c3cc3oc(C)cc34)c(C)o2)cc1OC | nt | nt | nt | -1% | nt
CCOC(=O)N/N=C/c1cc(C)n(-c2ccccc2)c1C | ? | ? | 17% | -16% | -16%
CCCOc1ccc(CNC(=O)c2ccc3nc(N4CCOCC4)sc3c2)cc1 | -17% | 8% | 3% | 9% | -17%
COc1ccc(Cl)cc1NC(=O)C1CCCN(c2ncnc3c2nc2n3CCCCC2)C1 (centres undefined) | ? | ? | 1% | -8% | 4%
CC1(OC(=O)C2CCCC2)C(=O)C=C2C=C(c3ccsc3)N(C3CCCC3)C=C2C1=O (centres undefined) | ? | 10µM* | -25% | -26% | -3%
COCCN(C(=O)COC(=O)CNC(=O)c1ccc(C)cc1)c1c(N)n(Cc2ccccc2)c(=O)[nH]c1=O | nt | nt | -1% | nt | nt
COCCCNC(=O)c1cccc(S(=O)(=O)N2CC3(C)CC2CC(C)(C)C3)c1 (centres undefined) | ? | -5% | 87% | -2% | nt
Cn1c(Cn2nnc3ccccc32)nnc1SCC(=O)N1c2ccccc2Sc2ccccc21 | ? | 10µM* | 0% | -2% | -14%
CN(C)c1ccc(/C=C/c2cc[n+](C)c3ccccc23)cc1 | 1µM* | ? | ? | nt | -59%

Source: PubChem BioAssay
